Results reported in the supplement of paper PMC13380429.

Legend:
[1] = tested on: Vero E6 infected with SARS-CoV-2; assay: morphology score (similarity to uninfected cells); higher = more like uninfected cells; conditions: 24 h
[2] = tested on: Vero E6 infected with SARS-CoV-2; assay: SARS-CoV-2 infection rate relative to infected DMSO; higher = more infection, active = 60 or less; conditions: 24 h

Row | SMILES | morphology score [1] | SARS-CoV-2 infection rate [2]
1 | COc1ccc(-c2ccc3c(N4CCOC[C@@H]4C)nc(N4CCOC[C@@H]4C)nc3n2)cc1CO (0.833333 µM) | -0.0692 | 105% (inactive)
2 | COc1ccccc1OC(=O)c1ccccc1OC(C)=O [guacetisal] (10 µM) | 0.0562 | 101% (inactive)
3 | O=C(OCC(COC(=O)c1cccnc1)(COC(=O)c1cccnc1)COC(=O)c1cccnc1)c1cccnc1 [niceritrol] (0.833333 µM) | 0.129 | 96.5% (inactive)
4 | CCc1ccc2c(-c3cccc(Cl)c3)nc(=O)n(CC)c2n1 (10 µM) | 0.375 | 100% (inactive)
5 | COC(=O)C1=C(C)NC(C)=C(C(=O)OC)C1c1ccccc1[N+](=O)[O-] [nifedipine] (10 µM) | -0.0637 | 106% (inactive)
6 | CC(=O)NS(=O)(=O)c1ccc(N)cc1 [sulfacetamide] (10 µM) | 0.147 | 100% (inactive)
7 | CCc1ccc(/C=C/C(=O)Nc2ccc(C(C)=O)cc2)o1 [heclin] (10 µM) | 0.263 | 77% (inactive)
8 | O=C1c2ccccc2-c2n[nH]c3cccc1c23 [pyrazolanthrone] (10 µM) | 0.0961 | 106% (inactive)
9 | COc1ccc(Nc2ncnc3ccc(OC)cc23)cc1 (10 µM) | -0.228 | 122% (inactive)
10 | COc1cc(NC(=O)c2ccccn2)ccc1Cl (10 µM) | 0.133 | 96.5% (inactive)
11 | COc1cc2c(CCNC(C)=O)c[nH]c2cc1Cl [6-chloromelatonin] (10 µM) | 0.0228 | 104% (inactive)
12 | NC(CO)C(=O)NNCc1ccc(O)c(O)c1O (stereo not given) [benserazide] (10 µM) | -0.102 | 96.5% (inactive)
13 | COc1cccc(/C=N/N=C/c2cccc(OC)c2)c1 (10 µM) | 0.132 | 92% (inactive)
14 | CC1(C)O[C@@H]2C[C@H]3[C@@H]4CCC5=CC(=O)C=C[C@]5(C)[C@H]4[C@@H](O)C[C@]3(C)[C@]2(C(=O)CO)O1 [desonide] (10 µM) | 0.0066 | 107% (inactive)
15 | CN(C)CCN(Cc1ccccc1)c1ccccn1 [tripelennamine] (10 µM) | -0.0386 | 110% (inactive)
16 | CCN(c1cc(C#CCN2CCOCC2)cc(C(=O)NCc2c(C)cc(C)[nH]c2=O)c1C)[C@H]1CC[C@H](N(C)CCOC)CC1 (10 µM) | 0.163 | 100% (inactive)
17 | CO[C@H]1/C=C/O[C@@]2(C)Oc3c(C)c(O)c4c(O)c(c(/C=N/N=C/N5CCCCC5)c(O)c4c3C2=O)NC(=O)/C(C)=C\C=C\[C@H](C)[C@H](O)[C@@H](C)[C@@H](O)[C@@H](C)[C@H](OC(C)=O)[C@@H]1C (10 µM) | 0.053 | 108% (inactive)
18 | CCCCC/C=C\C/C=C\CCCCCCCC(=O)NCCCC(=O)O [GABA-linoleamide] (10 µM) | 0.105 | 97.5% (inactive)
19 | CC(C)(C)Nc1nc(Nc2ccc(C(N)=O)cc2)cc(N)c1C#N (0.833333 µM) | 0.029 | 106% (inactive)
20 | Oc1nc(O)c2cn[nH]c2n1 [oxypurinol] (10 µM) | -0.157 | 111% (inactive)
21 | CCC(=O)OCC(=O)[C@@]1(OC(=O)CC)[C@H](C)C[C@H]2[C@H]3[C@H]([C@@H](O)C[C@@]21C)[C@@]1(C)C=CC(=O)C=C1C[C@H]3Cl [alclometasone-dipropionate] (10 µM) | 0.139 | 98% (inactive)
22 | CCOC(=O)[C@@H](C)Oc1cccc2c(=O)n(CC(=O)Nc3ccc4c(c3)OCCO4)ccc12 (10 µM) | -0.204 | 108% (inactive)
23 | COc1ncc(-c2ccc3c(Nc4cc(Oc5cc(F)cc(F)c5)cc(C(=O)O)c4)c(S(=O)(=O)NC4CC4)cnc3c2)c(OC)n1 (10 µM) | -0.00104 | 109% (inactive)
24 | Cc1cccc(CN2CCN(C(c3ccccc3)c3ccc(Cl)cc3)CC2)c1 (stereo not given) [meclizine] (10 µM) | 0.0755 | 108% (inactive)
25 | COc1ccc(C(CN(C)C)C2(O)CCCCC2)cc1 (stereo not given) [venlafaxine] (10 µM) | 0.00722 | 110% (inactive)
26 | O=C1[C@H](CC[C@H](O)c2ccc(F)cc2)[C@@H](c2ccc(O)cc2)N1c1ccc(F)cc1 [ezetimibe] (10 µM) | 0.142 | 110% (inactive)
27 | CCCOc1ccc2[nH]cc(C3=CCNCC3)c2n1 (10 µM) | 0.24 | 96% (inactive)
28 | COC(=O)Nc1ccc2[nH]cc(CCNC(C)=O)c2c1 (10 µM) | 0.0711 | 108% (inactive)
29 | COc1ccc(CCO[C@@H]2CCCC[C@H]2N2CC[C@@H](O)C2)cc1OC [vernakalant] (10 µM) | 0.109 | 110% (inactive)
30 | CCCn1c(=O)c2[nH]cnc2n(-c2ccc(Cl)cc2)c1=O [arofylline] (10 µM) | 0.178 | 108% (inactive)
